Screening data from PubChem BioAssay.
hcDAF12 agonist – H. contortus DAF-12 activation, primary screen. HEK293 hcDAF-12 lit1-tk-luc reporter, luminescence; 0% DMSO, 100% Δ7-dafachronic acid. activation, % at 6.8 µM. 1.4% of 370,000 active;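 active = activation above the mean of all tested compounds plus 3 SD, cut at about 5.5% in these data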
ssDAF-12 act – activators of S. stercoralis DAF-12 nuclear receptor; HEK293 ssDAF-12/GRIP1 lit1-tk-luc reporter, luminescence; % of 3 µM dafachronic acid response; activation, % at 6.8 µM; 1% of 370,000 active; AID 652126;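 active = activation above the mean over all tested compounds plus 3 SD, cut at about 0.9% in these data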
DAX1 inh-1 – inhibits human nuclear receptor DAX1; inhibition, % at 6.75 µM; AID 504766; 0.99% of 340,000 active; P51843; HEK293 Gal4-DAX1 luciferase reporter, luminescence;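 active = inhibition above the mean over all tested compounds plus 3 SD, cut at about 4.2% in these data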;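 note: inhibition shows as a rise in luminescence from relieved DAX1 repression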
Target sequence (P51843 207-470 limits assumed): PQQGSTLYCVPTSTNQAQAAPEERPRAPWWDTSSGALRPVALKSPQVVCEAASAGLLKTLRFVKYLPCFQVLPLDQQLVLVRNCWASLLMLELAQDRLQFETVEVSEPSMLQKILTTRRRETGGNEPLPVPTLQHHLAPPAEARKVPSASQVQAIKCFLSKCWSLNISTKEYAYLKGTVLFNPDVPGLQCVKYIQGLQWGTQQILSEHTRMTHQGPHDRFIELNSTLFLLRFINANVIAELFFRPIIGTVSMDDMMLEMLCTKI
DAX1 inh-2 – inhibitors of DAX1 repression of SF-1 activated StAR promoter. HEK293T StAR-luciferase reporter, SF-1/DAX-1 repression relief. inhibition, % at 6.8 µM. 1.1% of 370,000 active;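 active = inhibition above the mean over all tested compounds plus 3 SD, cut at about 3.6% in these data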;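 note: higher inhibition means more luminescence from relief of DAX-1 repression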
hgDAF-12 ag – activates the H. glycines DAF-12 receptor ligand-binding domain; HEK293 GAL4-hgDAF12 UAS-luciferase reporter, agonist luminescence; normalized to butyrate control; activation, % at 6.8 µM; 1.8% of 370,000 active; AID 687014;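 active = activation above a cutoff set at the mean of all screened compounds plus 3 SD, cut at about 10% in these data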
Each line names hits and unclear results; the compound was inactive in the other large screens. Sampled rows, rich in hits. Any-hit rate of the full collection: about 4.1%.

CN(C)CC(C)(C)CNC(C(=O)Nc1ccc(Cl)cc1C(F)(F)F)c1ccccc1 (stereo not drawn)	none
CCCCCN(C(=O)CCc1cn(CCCCC)c2ccccc12)c1ccc(Oc2cccnc2)cc1	none (no result: DAX1 inh-1)
O=C(CSc1ccccc1)Nc1ccc2c(c1)OCO2	hgDAF-12 ag 12.6
O=C(NO)c1ccccc1O	none
CC(C)(C)c1cc(NC(=O)c2ccco2)n(-c2ccccc2)n1	none
Cc1cc(/C=C(\C#N)C(=O)NCCc2c[nH]c3ccccc23)c(C)n1C	none
Cn1cc([C@]2(O)C(=O)Nc3ccc(F)cc32)c2ccccc21	ssDAF-12 act 1.2 (no result: DAX1 inh-1)
O=C(Nc1ccc2c(c1)OCO2)c1c(F)cccc1F	hgDAF-12 ag 12.6
COc1ccc(N2CCN(CCCNC(=O)COc3ccc(C)cc3)CC2)cc1	none (no result: DAX1 inh-1)
Cc1cc(C)c(C(=O)CN2C(=O)NC3(CCC(C)CC3)C2=O)cc1C (stereo not drawn)	none
O=C(O)CC1COc2ccccc2N1C(=O)c1ccccc1Cl (stereo not drawn)	ssDAF-12 act 1.5
O=C(Nc1nc(-c2ccccc2)cs1)Nc1ccc(F)cc1F	DAX1 inh-1 4.7
OC(c1cccs1)(c1cccs1)C1C[N+]2(CF)CCC1CC2 (stereo not drawn)	hcDAF12 agonist 5.8
CC[C@H](CCCc1ccccc1OC)CCS(=O)(=O)N(C)C	none (no result: DAX1 inh-1)
Cc1c(C(=O)NCc2ccco2)oc2c(F)cccc12	hcDAF12 agonist 5.9
CCCCOC(=O)Nc1nnc(C(C)C)s1	DAX1 inh-1 5.7, hgDAF-12 ag 11.1
CCCCCCCCN1C(=O)[C@@H](CC(=O)NCCCOCCCC)C[C@@]2(C(=O)OC)C1=C[C@H](C(C)C)O[C@@H]2C1CC1	none (no result: DAX1 inh-1)
CN1CCN(c2ccc(NC(=O)CSc3ccccc3)cc2F)CC1	DAX1 inh-1 5.3, hgDAF-12 ag 10.6
O=C1CSC(c2ccc([N+](=O)[O-])cc2)N1c1ccccc1F (stereo not drawn)	none
Nc1cc(=O)[nH]c(SCC(=O)Nc2ccc(S(=O)(=O)N3CCCC3)cc2)n1	DAX1 inh-1 4.3
O=C(Cn1cnc2sc(-c3ccccc3)cc2c1=O)N1CCOCC1	none
COc1cc(CCN(C(=O)c2cc3ccccc3[nH]2)C(c2ccccn2)c2nc3ccccc3[nH]2)cc(OC)c1 (stereo not drawn)	ssDAF-12 act 1.1 (no result: DAX1 inh-1)
CC(=O)Nc1ccc(N/C=C/C(=O)c2ccccc2)cc1	none
O=[N+]([O-])c1ccc(NCc2ccncc2)cc1	DAX1 inh-1 4.6
Cc1ccc(C)n1NC(=O)c1ccccc1O	ssDAF-12 act 1.4
CCc1ccc(NC(=O)CSc2nnc(Cc3cccn3C)n2-c2ccc(OC)cc2)cc1	DAX1 inh-1 4.7
COc1cccc(C(=O)NNC(=O)c2ccccc2)c1	ssDAF-12 act 1.4
O=S(=O)(CC1NCc2ccccc21)NCCc1ccccc1 (stereo not drawn)	none (no result: DAX1 inh-1)
CNC(=S)N/N=C/c1ccc(N(C)C)cc1	hgDAF-12 ag 11.4
Cc1cc(S(=O)(=O)Nc2ccc(C(=O)NCC3(N(C)C)CCCCC3)cc2)ccc1F	none
O=C1C(=NO)CCc2ccccc21	ssDAF-12 act 1.3
CCOC(=O)C1CCCN(S(=O)(=O)c2cc3c(cc2Br)CCN3C(=O)CC)C1 (stereo not drawn)	none (no result: DAX1 inh-1)
O=C(NC(=S)Nc1ccccc1N1CCCCC1)c1ccccc1	none
Cc1ccc(-c2nc3ccc(C)cn3c2Cc2cccc(Cl)c2)cc1	DAX1 inh-2 3.8 (no result: DAX1 inh-1)
CCC(=O)NNc1nc2c(F)cc(F)cc2s1	ssDAF-12 act 1.1
Cc1ccc2c(=O)n3c(nc2c1)C(Cc1ccccc1)NC(=O)c1cc2ccccc2cc1-3 (stereo not drawn)	ssDAF-12 act 1.2
CC(=O)Nc1ccc(S(=O)(=O)N2CCN(c3ncccn3)CC2)cc1	DAX1 inh-1 6.0
OC(c1ccco1)c1nc(-c2cccs2)cs1 (stereo not drawn)	hcDAF12 agonist 5.8, ssDAF-12 act 1.4 (no result: DAX1 inh-1)
Cc1cccc(C)c1N=C1NN=C(c2ccccc2F)CS1	none
COc1ccc(OCC(=O)OCC(=O)c2ccc(OC)c(F)c2)cc1	none
O=C(c1ccc2c(c1)OCO2)N1CCC(Oc2cccnc2)CC1	none (no result: DAX1 inh-1)
COc1ccc2c(c1)nc(-c1cccc(Br)c1)c(=O)n2C(c1ccccn1)c1nc2ccccc2[nH]1 (stereo not drawn)	ssDAF-12 act 0.9 (no result: DAX1 inh-1)
Cn1cc(CCOCc2ccccn2)c2ccccc21	DAX1 inh-2 3.6 (no result: DAX1 inh-1)
